# Compound activity from PubChem.
# A selection: hits, their analogues and other compounds. The true share with any hit is near 6.5%.
# HCMV inh: blocks human cytomegalovirus replication. 410,000 tested, 4.5% active. AID 1259415. activity change, negative = inhibition, % at 57.5 µM. HFF cells, HCMV-luciferase reporter, 72 h; hits give low values; in the data active means activity change below about -60%; inconclusive means no clear call, values can overlap the other calls; inactive means above about -39%
#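 Compounds were evaluated in HFFs infected with an HCMV luciferase reporter virus (MOI 1 PFU/cell). Luciferase in lysates collected 72 h post infection served as the replication measure.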
# Vaccinia Venus: vaccinia inhibition (Venus reporter); Vaccinia virus Venus reporter expression, fluorescence; Potency, µM (top dose mostly 36.5 µM), inactives show at the highest dose activity change, negative = inhibition, hits mostly inhibitors; 330,000 tested, 0.46% active; calls by dose curve; tested in A549 cells; further: potency means the concentration at half of the fitted maximal effect; nearly all actives have a fitted effect of over 30% in size
# Lassa entry inh: Lassa virus entry inhibition; Potency, µM (series often up to 37.9 µM), for inactives: at the top dose activity change, negative = inhibition, usual class: inhibitors; AID 540256; 300,000 tested, 1.2% active; Lassa virus pseudotype entry inhibition, cell reporter; calls by dose curve; tested in HEK293 cells; further: potency means the concentration at half of the fitted maximal effect; nearly all actives have a fitted effect of over 50% in size
# Marburg entry inh: Marburg virus entry inhibition; Marburg virus pseudotyped entry inhibition, cell reporter; Potency, µM (highest dose often 37.8 µM), for the others: at the top dose activity change, negative = inhibition, most hits filed as inhibitors; 300,000 tested, 1.8% active; calls by dose curve; tested in HEK293 cells; further: potency means the concentration at half of the fitted maximal effect
# FMDV antiviral: foot and mouth disease virus antiviral activity; FMDV antiviral cell-based qHTS; Potency, µM (titrated, usually from 57.9 µM), inactives show at the top dose activity change, negative = inhibition, most hits filed as inhibitors; 410,000 tested, 1.2% active; AID 1159524; calls by dose curve; tested in HEK293T cells; further: read-out not given here; potency means the concentration at half of the fitted maximal effect; nearly all actives have a fitted effect of over 45% in size
# Vaccinia mCherry: inhibitors of vaccinia virus infection (mCherry reporter signal) | 310,000 tested, 0.63% active | Potency, µM (series often up to 36.5 µM), for the others: at the top dose activity change, negative = inhibition, usual class: inhibitors | Vaccinia virus mCherry reporter infection, fluorescence; calls by dose curve; tested in A549 cells; further: potency means the concentration at half of the fitted maximal effect; nearly all actives have a fitted effect of over 35% in size
# The depositor's hits bear a star; i = inactive; ? = inconclusive; · = not tested or not shown; ! = not active in a repeat; [ ] = another dose, or the depositor's remark. On the % scale 0 is the no-effect control and ±100 the full control effect.
SMILES,HCMV inh,Vaccinia Venus,Lassa entry inh,Marburg entry inh,FMDV antiviral,Vaccinia mCherry
COc1ccc(CCNC(=O)c2cc3c(s2)-c2c(C)cccc2OC3)c(OC)c1,-28.4,-18.5%,·,-21.9%[46.1 µM],-12.7%,-16.2%
Cc1cc(C)nc(/N=C(\N)Nc2ccc(C(C)C)cc2)n1,-63.0*,-17.4%[7.34 µM],?,10µM*,14.1µM*,-16.5%[7.34 µM]
COc1cc(OC)cc(-c2nc3nc(C)c(CCC(=O)Nc4ccc(F)cc4F)c(C)n3n2)c1,9.0,0.2%,-22.1%[46.1 µM],8.8%[46.1 µM],6.9%,6.2%
COc1ccc(-c2cc(-c3cccs3)c(C#N)c(SCC(=O)NCc3ccccc3OC)n2)cc1,-61.1*,8.0%,?,?,-14.8%,-4.6%
COc1ccc(S(=O)(=O)N(CC(=O)NCc2ccco2)c2ccccc2OC)cc1,-64.8*,12.0%,-0.1%[46.1 µM],0.4%[46.1 µM],0.0%,i
COc1ccc(-c2nn3c(-c4cc(C)[nH]n4)nnc3s2)cc1,·,-18.5%,·,·,·,-26.7%
Cc1ccc(-n2[nH]c(=O)c(-c3ccccn3)c2C)cc1,?,-15.5%,?,?,7.08µM*,-8.8%
CC(C)(C)NC(=O)/C(=C/c1ccco1)c1ccccc1,29.2,8.8%,10.6%,-5.5%,-21.3%,i
Cc1nc([N+](=O)[O-])cn1CC(O)c1ccc2c(c1)OCCCO2 (stereo unspecified),·,-8.8%,·,·,·,-4.8%
C[C@H](CO)N1C[C@H](C)[C@@H](CN(C)S(=O)(=O)c2ccc(F)cc2)Oc2ccc(NC(=O)Nc3ccc(C(F)(F)F)cc3)cc2C1=O,-15.4,?,·,·,?,?
Cc1ccc(C2=C(O)c3ccccc3C(=O)C2=O)cc1,3.8,·,·,·,3.3%,·
CCc1ccc(N2C(=O)NC(=O)/C(=C\C=C\c3ccco3)C2=O)cc1,-76.6*,·,·,·,25.1µM*,·
CCc1cc(SC#N)cc(C)c1NC(=O)CCl,-96.1*,?,?,?,-21.0%,?
O=S1(=O)CCOC[C@H](Cc2ccccc2)N1Cc1ccc(F)cc1,-66.8*,?,·,·,-15.3%,-2.5%
Cc1c(NS(=O)(=O)c2ccccc2)ccc([N+](=O)[O-])c1Cl,-64.7*,?,?,?,7.0%,?
C/C(=N\NC(=O)C(c1ccccc1)c1ccccc1)c1ccccn1,-98.6*,?,?,?,?,?
Cc1ccc(S(=O)(=O)NCc2ccc(C(=O)N3CCN(c4ccc([N+](=O)[O-])cc4)CC3)cc2)cc1,-98.3*,·,·,·,?,·
O=C1/C(=C/c2ccccc2[N+](=O)[O-])COc2ccccc21,-100.4*,·,·,·,?,·
O=C(O)c1ccc(S(=O)(=O)NC2CCCc3ccccc32)cc1 (stereo unspecified),7.4,-8.2%,-6.7%,1.1%,-21.3%,i
CC(C)(C)S(=O)(=O)N1C[C@@H]2CC(=O)C(CCO)=C2[C@H]1CCO,19.7,·,·,·,·,·
Cc1ccc(NC(=O)c2ccc(-n3nncc3-c3ccccc3)cc2)cc1,·,-12.0%,·,·,·,-8.9%
Cc1cccc(COCC(Cc2ccccc2)N2CCN(C(=O)c3cccc(Cl)c3)CCC2=O)c1 (stereo unspecified),2.6,?,5.17µM*,-13.0%,-7.4%,i
Cc1ccc(S(=O)(=O)c2cn(CC(=O)Nc3cccc(C)c3)c3cc4c(cc3c2=O)OCO4)cc1,44.9,-3.9%,21.9%[46.1 µM],?,1.1%,-7.7%
O=C1c2cccc3c(N4CCCCC4)ccc(c23)C(=O)N1c1ccccn1,-4.9,2.9%,1.6%,5.2%,-16.0%,·
COc1ccc(CNC(=O)C(=O)Nc2c3c(nn2-c2ccccc2)CSC3)cc1,-8.1,-27.6%,?,·,-21.4%,?
SMILES,HCMV inh,Vaccinia Venus,Lassa entry inh,Marburg entry inh,FMDV antiviral,Vaccinia mCherry
CCC(Oc1ccccc1)C(=O)Nc1cc(-c2ccccc2F)nn1-c1ccccc1 (stereo unspecified),8.6,-14.0%,-0.4%[46.1 µM],·,?,-25.0%
Cc1ncc2c(c1CNC(=O)c1cncs1)CCN(C(=O)c1ccc(C(C)(C)C)cc1)C2,·,?,·,·,3.4%,i
CCN(CC(=O)NCc1ccc(F)cc1)C(=O)c1oc2ccccc2c1C,-34.9,4.0%,?,8.91µM*,34.0%,-7.4%
Cc1ccc(C)c(Cn2c(=O)n(-c3ccc(Cl)cc3)c(=O)c3c(C)c(C)sc32)c1,18.8,2.9%,?,5.9%[46.1 µM],-17.5%,-3.6%
Cc1cccc(N=Nc2c(N)n[nH]c2-c2ccc(Cl)cc2)c1,?,·,-7.5%,?,-7.8%,·
COc1ccc(OCC(=O)Nc2nc3c(s2)CCCC3)cc1,?,·,·,·,9.7%,·
CCC/C(C)=N/NC(=O)c1ccccc1O,12.0,0.9%,20.0%,8.3%,3.2%,-12.6%
COc1cccc(CC2(CO)CCCN(Cc3cc4ccccc4[nH]3)C2)c1 (stereo unspecified),4.6,-22.5%,?,3.98µM*,-19.1%,?
O=C(NCc1ccccn1)c1ccc2c(=O)n3nc(Nc4ccccc4)sc3nc2c1,8.6,·,·,·,-5.0%,·
CCC(=O)Nc1ccc(-c2ccc(NC(=O)CC)c(OC)c2)cc1OC,?,-15.2%,·,·,-7.7%,?
CCOC(=O)N[C@](Nc1sc2c(c1C(N)=O)CCCC2)(C(=O)OCC)C(F)(F)F,·,·,·,-4.8%,·,·
CCCCCc1c(-c2ccccc2OC)ncn1CCc1ccccc1OC,-83.2*,?,·,·,25.1µM*,?
C[C@H]1CN=C(N(C)C)N1CCc1cccc(F)c1,-10.6,-6.5%,·,·,-2.8%,i
Cn1c(=O)[nH]c2nnc(-c3ccc(Cl)c(Cl)c3)nc2c1=O,25.2,-6.6%,10µM*,?,-30.0%,-6.4%
CCC(=NCc1ccc(F)cc1)c1c(O)n(C)c(=O)n(C)c1=O,?,·,-4.9%,?,39.8µM*,·
COc1cc(/C=C2\C=Cc3ccccc32)cc(OC)c1OC,·,-7.1%,·,·,·,-6.7%
CSc1ccccc1NC(=O)Cc1ccccc1,4.3,-7.7%,29.5%[46.1 µM],-2.0%[46.1 µM],5.0%,-10.4%
CC(Nc1cccc2ccccc12)C(=O)N/N=C/c1ccc([N+](=O)[O-])cc1 (stereo unspecified),-6.1,-19.5%,-23.3%,?,-27.8%,-29.8%
NCCNC(=O)c1ccc(Cl)cn1,-10.6,·,·,·,-8.0%,·
CC1=C(C(=O)c2ccccc2)C(c2ccc(OC(F)F)cc2)NC(=S)N1 (stereo unspecified),23.7,?,?,3.98µM*,?,-11.9%
Cc1cccc(C(=O)n2nc(C)c(S(=O)(=O)N3CCOCC3)c2C)c1,-9.4,-13.1%,7.1%[46.1 µM],·,9.3%,-18.4%
CCCCN(CC)CCCNC(=O)c1ccc2c(c1)N(Cc1ccc(C)cc1)C(=O)c1ccccc1S2,-98.0*,?,?,·,?,12.6µM*
